Cy5 interf NS3h: counter-screen for HCV NS3 helicase inhibitors: fluorescence interference; Cy5-dT15 DNA with NS3h; actives lie on both sides; signal over control mean, under 1 quenches; fluorescence interference ratio at 100 µM; AID 720488; hit rate 6% among 16,000;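 active means compound fluorescence over control fluorescence at most 0.8, a quencher, or at least a set upper limit, an enhancer; inactive means ratio between 0.8 and the set upper limit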
NS3h inh CB: hepatitis C NS3 helicase inhibition, primary screen; AID 687043; NS3h Cy5-dT15 DNA binding, fluorescence polarization; inhibition, % at 100 µM; hit rate 1.6% among 16,000;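 active means inhibition above the average over every tested compound plus 3 SD, cut at about 40% in these data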
HCV NS3h conf: confirmation of hepatitis C virus NS3 helicase inhibitors. hit rate 20% among 240. AID 720485. inhibition, % at 100 µM. NS3h binding to Cy5-dT15 DNA, fluorescence polarization. shares compounds with NS3h inh CB;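 active means percent inhibition of 50% or more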
SSB FP counter: E. coli SSB-DNA binding inhibition, NS3h counter-screen; E. coli SSB binding Cy5-dT15, fluorescence polarization; hit rate 40% among 240; shares compounds with NS3h inh CB; inhibition, % at 100 µM;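 active means inhibition of at least 50%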;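 further: displacers lower Cy5 polarization so higher inhibition means more SSB displaced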
Target sequence (P0AGE0 whole entry, looked up): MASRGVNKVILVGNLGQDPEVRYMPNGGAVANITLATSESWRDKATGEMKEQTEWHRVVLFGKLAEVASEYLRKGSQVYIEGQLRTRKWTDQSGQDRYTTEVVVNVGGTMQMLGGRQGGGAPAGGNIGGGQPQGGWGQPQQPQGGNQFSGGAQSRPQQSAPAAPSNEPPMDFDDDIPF
Cy5 SSB interf: Cy5 fluorescence interference in NS3h counter-screen | shares compounds with NS3h inh CB | Cy5-dT15/E. coli SSB fluorescence interference; actives lie on both sides | AID 720487 | hit rate 8% among 240 | fluorescence interference ratio at 100 µM;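 active means fluorescence interference ratio at or above 1.2, signal boosting, or at or below 0.8, signal quenching; inactive means ratio between 0.8 and 1.2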
Cy5 interf conf: confirmation counter-screen for HCV NS3 helicase inhibitors: fluorescence interference; shares compounds with NS3h inh CB; Cy5-dT15 DNA/NS3h fluorescence interference counterscreen; fluorescence interference ratio at 100 µM, hits read low; hit rate 44% among 240; AID 720489;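 active means fluorescence interference ratio at or below 0.8 quencher or at or above a set limitenhancer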
Numbers stand for hits; n = inactive; x = no result given. A selection: hits, their analogues and other compounds. The true share with any hit is near 6.9%.

SMILES | Cy5 interf NS3h | NS3h inh CB | HCV NS3h conf | SSB FP counter | Cy5 SSB interf | Cy5 interf conf
C=C(C)CSc1nnc2n(-c3ccc(OC)cc3)c(=O)c3c4c(sc3n12)CCCC4 | n | n | x | x | x | x
CN(C)c1ccc(NC(=O)N2CCOCC2)cc1 | 2.1 | 157 | 55 | 82 | n | n
CCOc1cc(/C=C2/SC(=S)NC2=O)cc(Br)c1OCc1ccc(F)cc1 | n | 82.6 | n | n | n | n
Cc1ccc(S(=O)(=O)Nc2ccccc2C(=O)Nc2cccc3c2C(=O)c2ccccc2C3=O)cc1 | n | n | x | x | x | x
CCOC(=O)c1cnn2c(C(F)(F)F)cc(-c3ccco3)nc12 | n | n | x | x | x | x
CCC1=NN2C(=N)/C(=C/c3ccc(-c4ccc(Cl)cc4)o3)C(=O)N=C2S1 | n | n | x | x | x | x
O=C1NC(=S)S/C1=C\c1ccc(C(=O)O)cc1 | n | n | x | x | x | x
COc1cc(NC(=O)c2ccccc2)c(Cl)cc1NC(=O)c1cc2ccccc2cc1OC | n | n | x | x | x | x
O=C(Oc1ccc(Cl)cc1)c1ccccc1 | n | 53.9 | 49.9 | 60.0 | n | 1.2
O=C(N/N=C\c1ccc(Cl)cc1)c1ccc(O)cc1 | n | n | x | x | x | x
Cc1ccc(C)c(NC(=O)c2ccc(C)c([N+](=O)[O-])c2)c1 | n | n | x | x | x | x
CSc1ccccc1N1C(=O)C2CC(C)=C(C)CC2C1=O (configuration not stated) | n | n | x | x | x | x
COc1cc([N+](=O)[O-])ccc1-c1ccc(/C=C2\C(=O)NC(=S)N(c3ccc(Cl)cc3)C2=O)o1 | n | n | x | x | x | x
CS(=O)(=O)N(CC(=O)N1CCOCC1)c1ccc(Cl)cc1 | n | n | x | x | x | x
O=C(CSc1nc2ccccc2c(=O)n1-c1ccccc1)Nc1ccc([N+](=O)[O-])cc1 | n | n | x | x | x | x
COc1cc(C=C2C(=O)NC(=O)NC2=O)cc(I)c1OCc1ccc([N+](=O)[O-])cc1 | 0.48 | 54 | n | n | n | 0.59
O=C(c1cccc(Br)c1)N1CCN(c2ccc(F)cc2)CC1 | n | n | x | x | x | x
COC(=O)c1ccc(OCc2ccc(COc3ccc(C(=O)OC)cc3)cc2)cc1 | n | n | x | x | x | x
CCOc1cc(/C=C2\SC(=S)N(C(C)C)C2=O)ccc1O | n | n | x | x | x | x
O=C1C(=Cc2ccccc2)C(=O)c2ccccc21 | n | 46.2 | n | n | n | 0.777
CN(C)c1ccc(/C=C2\C(=O)NC(=S)N(c3ccc(Br)cc3)C2=O)cc1 | 1.27 | 63.7 | n | 96.4 | 1.23 | n
O=C1NC(=O)N(c2cccc(Br)c2)C(=O)/C1=C/c1ccc(O)c(Cl)c1 | n | n | x | x | x | x
O=C(c1nn2c(C(F)(F)F)cc(-c3ccccc3)nc2c1Cl)N1CCCC1 | n | n | x | x | x | x
CS(=O)(=O)N(CC(O)Cn1c2ccc(Cl)cc2c2cc(Cl)ccc21)c1ccccc1 (configuration not stated) | n | n | x | x | x | x
COc1ccc(N2C(=O)NC(=O)/C(=C\c3ccc(O)c(Cl)c3)C2=O)cc1 | n | 46.6 | n | n | n | 0.749
SMILES | Cy5 interf NS3h | NS3h inh CB | HCV NS3h conf | SSB FP counter | Cy5 SSB interf | Cy5 interf conf
Cc1cc(/C=C2\C(=O)NC(=S)N(c3ccc(Br)cc3)C2=O)c(C)n1C | n | n | x | x | x | x
Cc1ccc(OCCOc2ccc(Cl)cc2/C=C2/SC(=S)N(C)C2=O)cc1 | n | 46 | n | n | n | 0.8
CC(C)(C)C(=O)Nc1ccc(-c2nc3ccccc3o2)cc1 | n | n | x | x | x | x
Cc1cc(Cl)c2cc(C(=O)O)ccc2n1 | n | n | x | x | x | x
O=C1NN(c2ccc(Cl)cc2)C(=O)/C1=C\c1ccc(O)c(O)c1 | n | n | x | x | x | x
Clc1ccc(-c2csc(Nc3ncccn3)n2)cc1Cl | n | n | x | x | x | x
NC(=NS(=O)(=O)c1ccccc1)c1ccccc1 | n | n | x | x | x | x
CCCCCCN1C(=O)C(O)=C(C(C)=O)C1c1ccccc1 (configuration not stated) | n | n | x | x | x | x
C=CCOc1c(I)cc(/C=C2/C(=O)NC(=O)N(c3ccc(OC)cc3)C2=O)cc1OC | n | n | x | x | x | x
Cc1cccc(N2C(=O)NC(=O)/C(=C/c3cc(Cl)c(O)c(Cl)c3)C2=O)c1 | n | n | x | x | x | x
O=C(CN1C(=O)/C(=C/c2cccc(Br)c2)SC1=S)Nc1ccccn1 | n | n | x | x | x | x
CN1C(=O)/C(=C/c2ccc(-c3ccc(C(=O)O)cc3)o2)SC1=S | 1.2 | 76 | n | n | n | n
COc1cccc(N2C(=O)C(=O)C(=C(O)c3ccccc3)C2c2ccc([N+](=O)[O-])cc2)c1 (configuration not stated) | n | n | x | x | x | x
CCOC(=O)c1c(NC(=O)c2ccc([N+](=O)[O-])cc2)sc2c1CCCCC2 | n | n | x | x | x | x
Cc1ccc(S(=O)(=O)NCCC(=O)Nc2ccc([N+](=O)[O-])cc2)cc1 | n | n | x | x | x | x
O=C1NC(=O)C(=Cc2cccc(OCc3ccc(Cl)cc3Cl)c2)C(=O)N1 | n | n | n | n | n | 0.74
Cc1c(C)c2ccc(OCC(=O)N(C)C)cc2oc1=O | n | n | x | x | x | x
O=c1oc2ccccc2c(O)c1C=C1C=Nc2ccccc21 | n | 46 | n | n | n | n
O=C(O)c1cccc(C(=O)O)c1N(c1ccccc1)c1ccccc1 | n | n | x | x | x | x
CCOc1ccc2ccc(OCC)c(/C=C3/SC(=S)NC3=O)c2c1 | n | n | x | x | x | x
Cc1cc(C)cc(N2C(=O)NC(=O)/C(=C\c3cc(Br)c(O)c([N+](=O)[O-])c3)C2=O)c1 | n | n | n | 53 | n | n
COc1ccc(C(=O)/C=C/c2ccc(-c3cc(Cl)ccc3Cl)o2)cc1 | n | n | x | x | x | x
COc1nsnc1NS(=O)(=O)c1ccc(NC(=S)NC(=O)c2sc3cc(F)ccc3c2Cl)cc1 | n | 94 | n | n | n | 0.76
O=C(O)CC1S/C(=N\N=C/c2ccc([N+](=O)[O-])cc2)N(c2ccc(O)cc2)C1=O (configuration not stated) | n | n | x | x | x | x
CCc1ccc(-n2c(C)cc(/C=C(\C#N)C(=O)Nc3ccc(OC)cc3)c2C)cc1 | n | n | x | x | x | x
SMILES | Cy5 interf NS3h | NS3h inh CB | HCV NS3h conf | SSB FP counter | Cy5 SSB interf | Cy5 interf conf
CCN(CC)CCNC(=O)c1ccc(NC(=S)NC(=O)c2cccnc2)cc1 | 0.72 | 63 | n | n | 0.77 | n
Cc1ccc2cccc(OC(=O)c3ccc(Br)o3)c2n1 | n | n | x | x | x | x
O=C1C(=Cc2ccccc2F)C(=O)c2ccccc21 | n | 60.9 | n | n | n | 0.736
Cc1c(OCC(N)=O)ccc2c3c(c(=O)oc12)CCC3 | n | n | x | x | x | x
O=C1NC(=O)N(c2ccc(Cl)cc2)C(=O)/C1=C/c1cc(I)c(O)c([N+](=O)[O-])c1 | n | 78 | n | 92 | n | n
Cc1ccc(N2CCN(C(=O)Nc3ccc(Cl)cc3)CC2)cc1 | n | n | x | x | x | x
O=C(Nc1ccccc1Cl)c1ccc(CN2CCc3ccccc3C2)cc1 | n | n | x | x | x | x
COc1ccc(N(CC(=O)NCc2ccncc2)S(=O)(=O)c2ccc(OC)c(OC)c2)cc1 | n | n | x | x | x | x
N=C1S/C(=C\c2ccc(-c3cccc(C(=O)O)c3)o2)C(=O)N1c1ccc2c(c1)OCO2 | n | 71 | n | 107 | n | n
CCC1=NN2C(=N)/C(=C/c3ccc(-c4cccc(C(=O)O)c4)o3)C(=O)N=C2S1 | n | 52 | n | 87 | n | n
O=c1cc(-c2ccccc2)nc(NO)[nH]1 | n | n | x | x | x | x
O=C(Nc1ccc(Cl)c(Cl)c1)Nc1nnc(CCc2ccccc2)s1 | n | n | x | x | x | x
CN(C)c1cccc(NC(=O)Cc2cccc3ccccc23)c1 | n | n | x | x | x | x
N/C(=N\OC(=O)c1cccc([N+](=O)[O-])c1)c1ccc(Br)cc1 | n | n | x | x | x | x
